Screening data from PubChem.
Most compounds without a hit are left out; they make up all but 19% or so of the library.
DT40 TDP1 no CPT = qHTS for Inhibitors of human tyrosyl-DNA phosphodiesterase 1 (TDP1): qHTS in cells in absence of CPT. DT40 Tdp1-/- hTDP1 cells, no CPT, ATP luminescence, 48 h. Potency, µM (highest dose often 46.2 µM), for inactives: at the top dose activity change, negative = growth inhibition, most hits filed as inhibitors. 420,000 tested, 15% active; note: nearly all actives have a fitted effect of over 55% in size
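Cells were dispensed at 400 per well, compounds added by pin tool, plates incubated ≥48 hr at 37 °C, then CellTiter-Glo added for 30 min at room temperature before luminescence reading. Line: DT40 Tdp1-/- complemented with hTDP1; camptothecin omitted.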
DT40 TDP1 CPT = DT40-hTDP1 cell growth loss with CPT; chicken DT40 Tdp1-/-;hTDP1 cells + 20 nM CPT, ATP luminescence, 48 h; 420,000 tested, 12% active; Potency, µM (series often up to 46.2 µM), for inactives: at the highest dose activity change, negative = growth inhibition, most hits filed as inhibitors; AID 686979; note: nearly all actives have a fitted effect of over 55% in size
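Chicken DT40 Tdp1-/- cells stably complemented with human TDP1 were seeded at 400 cells/well in medium containing 20 nM camptothecin, exposed to pin-transferred compounds, and grown at 37 °C for at least 48 hr. Viability was read as ATP luminescence.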
HT1080 IDH1KD tx = kills HT-1080 cells with IDH1 knockdown. Potency, µM (top dose mostly 46.1 µM), inactives show at the highest dose activity, negative = toxicity, hits mostly cytotoxic. 360,000 tested, 2% active. AID 686971. HT-1080 IDH1 knockdown viability, ATP luminescence, 48 h;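 note: 0% = DMSO wells and -100% = cell-free medium wells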
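Assay cells: HT-1080 with IDH1 knockdown, 750 per well, RPMI/5% FBS. Exposure: 48 h at 37 °C following 2 h pre-incubation. Read: CellTiter-Glo luminescence; fitted concentration-response, curve class assigned.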
KB-3-1 cytotox = kills parental KB-3-1 adenocarcinoma cells | 400,000 tested, 1.4% active | KB-3-1 viability, CellTiter-Glo ATP luminescence, 72 h | Potency, µM (highest dose often 46.1 µM), usual class: cytotoxic; note: nearly all actives have a fitted effect of over 60% in size
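Luminescent ATP read-out (CellTiter-Glo) measures survival of drug-naive KB-3-1 cells after 72 h compound exposure at 37 °C. Titration series was screened from lowest to highest concentration, with DMSO vehicle plates as background controls.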
KB-V1 cytotox = KB-V1 MDR subline cytotoxicity; Potency, µM (highest dose often 46.1 µM), most hits filed as cytotoxic; KB-V1 MDR cells viability, CellTiter-Glo, 72 h; AID 1347076; 400,000 tested, 3.4% active; note: nearly all actives have a fitted effect of over 60% in size
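Following 72 h at 37 degrees C with compound, KB-V1 cell viability was read by CellTiter-Glo luminescence, medium being phenol-red-free DMEM plus 10% FBS; concentration-response parameters came from normalized, curve-fitted qHTS data.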
HT1080-NT tox = kills 2HG-producing HT-1080-NT fibrosarcoma cells | HT-1080-NT fibrosarcoma viability, CellTiter-Glo ATP luminescence, 48 h | Potency, µM (top dose mostly 46.1 µM), for inactives: top-dose activity, negative = less viability, most hits filed as cytotoxic | 360,000 tested, 1.6% active;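 note: NT is the 2HG producing partner of a matched IDH1 knockdown line; 0% = DMSO-treated cells and -100% = media-only wells without cells; nearly all actives have a fitted effect of over 55% in size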
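HT-1080-NT fibrosarcoma cells (2HG-overproducing), 750 cells/well in RPMI with 5% FBS, dosed after 2 h and incubated 48 h at 37C. CellTiter-Glo luminescence normalized to DMSO and no-cell wells; concentration-response curves fitted and classed.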
* hit, by the source's call; i = inactive; ? = inconclusive; / = no result given. Calls come from the whole dose curve; as a rule, active = well fitted curve in the direction sought with a large enough effect; inconclusive = small, poorly fitted or top-dose-only effect, or another doubt; inactive = no such curve, though single readings can be large; an effect the other way counts as inactive or inconclusive. Unless noted, % is set by controls: 0 for no effect and ±100 for the full control effect; potency is the fitted concentration of half-maximal effect.

SMILES	DT40 TDP1 no CPT	DT40 TDP1 CPT	HT1080 IDH1KD tx	KB-3-1 cytotox	KB-V1 cytotox	HT1080-NT tox
C/C=C/c1cccc(-c2nc(C(=O)NC3Cc4ccccc4C3)cc3c2[C@@H](CCO)N(C(C)=O)C3)c1	?	14.6µM*	?	i	?	?
Cc1noc(/C=C/N(C)C)c1S(=O)(=O)N1CCC(C(=O)NC(C)(C)C)CC1	8.0%	-3.8%	5.7%	i	i	15.3%
Cc1cc(NNC(=O)c2cccc(C(F)(F)F)c2)nc2c1c(C)nn2C	5.8µM*	10.3µM*	?	i	?	?
C=CCNC(=O)c1ccc2c3n(nc2c1)-c1ccccc1CO3	23.1µM*	14.6µM*	?	i	i	?
Cc1ccc(-n2cc(CN3CCN(Cc4nccn4C)CC3)c(-c3cccc(C)c3)n2)cc1	?	?	?	?	i	-18.5%
COC(=O)C1=C(C)NC(=O)NC1c1ccc(OC(=O)c2ccco2)cc1 (stereo not given)	-4.8%	8.1%	-1.2%	i	i	-4.4%
COc1ccc(-c2cc(=S)ss2)cc1	?	18.8µM*	/	/	/	/
CCc1ccc(NC(=S)N(CCN(C)C)C(C)c2ccncc2)cc1 (stereo not given)	-20.7%	-14.1%	2.9%	i	i	-0.2%
COc1cc(-c2cc(C(=O)Nc3ccc(S(=O)(=O)NCc4ccco4)cc3)c3ccccc3n2)cc(OC)c1OC	2.91µM*	4.61µM*	-4.4%	?	i	-3.4%
COc1ccccc1C(=O)N/C(=C/c1ccc(Br)cc1)C(=O)N1CCCC1	20.6µM*	25.9µM*	-24.1%	i	i	-20.0%
Cc1ccccc1NC(=O)c1oc(=O)c2ccccc2c1-c1ccccc1	?	-1.6%	-8.1%	i	i	-14.4%
CCn1ccnc1CN(C)Cc1cn(-c2ccc(C)cc2)nc1-c1cccc(C)c1	-107.8%	?	25.9µM*	i	i	?
COc1ccc(S(=O)(=O)N2CCC(C(=O)N[C@@H](C)C(=O)NCc3cccnc3)CC2)cc1	-5.8%	-12.0%	8.7%	i	i	13.3%
COc1ccc2[nH]c3c(c(=O)c2c1)CCCC3	-27.4%	?	9.1%	i	i	?
COCCNC(=O)c1ccc2c3n(nc2c1)-c1ccccc1CO3	?	?	-13.9%	i	i	-5.2%
Cc1c(C(=O)Nc2ccc(S(=O)(=O)N(C)C3CCN(C)CC3)cc2)oc2ccccc12	18.4µM*	20.6µM*	-10.6%	i	20.6µM*	-10.2%
COc1ccc(-c2nnc(SCC(=O)Nc3cc(C)on3)n2N)cc1OC	-6.5%	-10.1%	11.6%	i	i	10.8%
O=C(NCc1cccnc1)C(=O)NCC(c1cccnc1)N1CCN(c2ccccc2F)CC1 (stereo not given)	?	?	/	i	i	/
COc1cc(O)c(C(CCN2CCCC(C)C2)c2ccc3c(c2)OCO3)c(OC)c1 (stereo not given)	16.4µM*	16.4µM*	-26.8%	i	i	-13.5%
CCc1cc(-c2n[nH]c(=S)n2CC)cs1	3.2%	7.1%	2.4%	?	?	1.3%
CCN(CC)C(=O)CC(c1ccc(OC)cc1)c1c(O)cc(OC)cc1OC (stereo not given)	?	?	6.4%	i	i	9.6%
CC(=O)N1c2ccc(S(=O)(=O)N3CCC(C(=O)Nc4cccc(C(F)(F)F)c4)CC3)cc2CC1C (stereo not given)	?	16.4µM*	?	?	i	-22.9%
COc1ncnc2c1ncn2CCCN(C)CCc1ccccn1	2.4%	-10.4%	-2.4%	i	i	-1.3%
Cn1c(=O)c2c(nc(SCC(=O)O)n2Cc2cccc(C(F)(F)F)c2)n(C)c1=O	-23.1%	-3.1%	-0.2%	i	i	0.7%
CCCCCCC[N+](CC)(CC)CCCCc1ccc(Cl)cc1	0.206µM*	0.651µM*	6.51µM*	?	i	6.51µM*
SMILES	DT40 TDP1 no CPT	DT40 TDP1 CPT	HT1080 IDH1KD tx	KB-3-1 cytotox	KB-V1 cytotox	HT1080-NT tox
S=c1ncc2n[nH]nc2[nH]1	1.2%	6.0%	/	?	?	/
CC(=O)c1c(N2CCN(Cc3ccccc3)CC2)nc(=S)n(-c2ccccc2)c1C	23.1µM*	?	-3.9%	i	i	2.4%
NC(=O)CC(NC(=O)c1ccc(Br)cc1)c1ccc(N2CCN(c3ccc(F)cc3)CC2)c([N+](=O)[O-])c1 (stereo not given)	23.1µM*	25.9µM*	-8.9%	i	i	-12.1%
O=[N+]([O-])c1ccc(-c2ccc(/C=N/Nc3nc(N4CCCC4)nc(N4CCCC4)n3)o2)cc1	4.61µM*	14.6µM*	7.3%	i	i	2.1%
COc1ccc(C2/C=C\CN(C(=O)NC34CC5CC(CC(C5)C3)C4)CC(=O)N2Cc2ccc(F)cc2)cc1 (stereo not given)	?	23.1µM*	-6.3%	i	i	-13.3%
COc1cc(OC)cc(C(=O)NC(=S)Nc2ccc(N3CCCC3)cc2)c1	8.2µM*	14.6µM*	-2.7%	i	?	-3.8%
O=C(N/N=C/c1ccc(-c2ccccc2[N+](=O)[O-])o1)c1cncc(Br)c1	?	?	-13.4%	i	i	-2.3%
CCC(C)NC(=O)Cn1c(=O)n(Cc2ccc(C(=O)NCc3ccc(C)cc3)cc2)c(=O)c2ccccc21 (stereo not given)	23.1µM*	10.3µM*	/	i	i	/
Cc1cc(C)nc(Sc2ccc([N+](=O)[O-])cc2[N+](=O)[O-])n1	1.03µM*	1.3µM*	?	i	?	?
O=C(CNC(=O)c1cc2c(n(-c3ccccc3)c1=O)CCCC2=O)c1ccccc1	-26.5%	-14.4%	-2.6%	/	/	0.0%
